In PubChem BioAssay (NCI):
About 79,000 compounds went through this panel and 15% of them were active in at least one assay; those are over-represented in the sample as a whole. A number with no mark means an inactive call. Rule as the data show it: active = growth inhibition above about 70%; inactive = the rest.

Assays:
[1] = NCI Yeast Anticancer Drug Screen. Data for the bub3 strain (AID 167); conditions: S. cerevisiae bub3 mutant strain, at 50.0 µM, active compounds read high
Outline: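 Screening used yeast with an engineered genetic alteration affecting cell cycle control. Compound-exposed cultures were compared with vehicle cultures, and reduced growth was taken as inhibition.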

[2] = NCI Yeast Anticancer Drug Screen. Data for the cln2 rad14 strain (AID 165);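 also: 0% = growth equal to vehicle treated cultures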; conditions: S. cerevisiae cln2 rad14 strain, at 50.0 µM, active compounds read high
Outline: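 Growth inhibition, relative to vehicle-treated controls, is the read-out. The test organism is a yeast strain with defined genetic alterations, cln2 rad14.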

SMILES | growth inhibition [1] | growth inhibition [2]
CCCC(=O)Nc1cn(COC)c(C(=O)N2C[C@H]3C[C@@]34C2=CC(=O)c2[nH]cc(C)c24)n1 | 40.8% | –
O=S1(=O)CC(N2CCCCC2)C2=C(O1)c1ccccc1N(c1ccccc1)C2 (stereo not drawn) | -0.4% | –
O=C(C[n+]1ccccc1)NNC(=O)/C(=C/c1ccc2c(c1)OCO2)NC(=O)c1ccccc1 | – | 21.3%
